The test system of the experiment is Toxoplasma gondii RH (in HFF). The experiment in a line: parasite growth relative to the screen mean (all compounds = 100%); higher = less inhibition of parasite growth. The conditions noted are these: 5 µM; 72 h; oxygen 21 %. The procedure, abridged:
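RH β-Gal–GFP Toxoplasma at MOI 1:5 was used to infect confluent human foreskin fibroblasts in 96-well plates within 2 h of pin-transferring compounds to 5 µM final. After 72 h at 21% O2, parasite number was determined by CPRG β-Gal assay against standard curves on the same plate. Growth is relative to the screen mean and averaged over two screens, with all compounds = 100%.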

Structures are written as SMILES. Counter-ions that a name gives are not always drawn. ± gives the standard deviation of the averaged measurements. Some results are limits rather than exact numbers.

Turning to `CN1C[C@H](C(=O)N[C@]2(C)O[C@@]3(O)[C@@H]4CCCN4C(=O)[C@H](Cc4ccccc4)N3C2=O)C[C@@H]2c3cccc4[nH]cc(c34)C[C@H]21` [Dihydroergotamine mesylate], the parasite growth is 39.27 ± 0.23%. The result for `NCCc1c[nH]c2ccc(C(N)=O)cc12` [5-Carboxamidotryptamine maleate] reads 158 ± 72%. The result for `FC(F)(F)c1cccc(C2=CCN(CCc3ccc4ccccc4c3)CC2)c1` [Xaliproden hydrochloride] reads 159.2 ± 1.1%; that for `Oc1ccc2c3c1O[C@H]1c4[nH]c5ccccc5c4C[C@@]4(O)[C@@H](C2)N(CC2CC2)CC[C@]314` [Naltrindole hydrochloride], 148 ± 35%.

`C[N+]1(C)CCc2cc3c(cc2[C@H]1[C@@H]1OC(=O)c2c1ccc1c2OCO1)OCO3` [(-)-Bicuculline methiodide] returned a parasite growth of 108 ± 8.7%. The result for `N[C@@H]1C[C@H]1c1ccccc1` [Tranylcypromine hydrochloride] reads 130 ± 22%; that for `COc1ccc2[nH]cc(C3=CCNCC3)c2c1`, 105 ± 28%; that for `Oc1ccc2c3c1O[C@H]1c4oc5ccccc5c4C[C@@]4(O)[C@@H](C2)N(CC2CC2)CC[C@]314` [Naltriben mesylate], 127 ± 55%. The result for `O=C(Cc1ccc(Cl)c(Cl)c1)N1CCCCC1CN1CCCC1` (centres undefined) reads 82.1 ± 15%; that for `c1cc(Cc2cnc[nH]2)ccn1` [Immethridine dihydrobromide], 133 ± 31%; that for `CCCN[C@@H]1CCc2c(OC)cccc2[C@@H]1C` [(+)-AJ 76 hydrochloride], 66.5 ± 24%.

Molecule `S=C=Nc1cccc(C2(N3CCCCC3)CCCCC2)c1` [Metaphit] had a parasite growth of 51.3 ± 6%. To `Clc1ccc(C2=CCCC3CCC2N3)cn1` (centres undefined) [UB 165 fumarate] belongs 106 ± 11%. To `CN1[C@@H]2CC[C@H]1C[C@@H](OC(c1ccc(F)cc1)c1ccc(F)cc1)C2` [3α-Bis-(4-fluorophenyl) methoxytropane hydrochloride] belongs 40.3 ± 22%. With `C(=C\c1ccccc1)/CN1CCN(CCOC(c2ccccc2)c2ccccc2)CC1`, the parasite growth amounted to 16.2 ± 8.1%. The result for `COC1(C[S@+]([O-])c2ccccc2)CCN(CCc2c[nH]c3ccc(F)cc23)CC1` reads 67.1 ± 9.3%; that for `O=C(O)Cc1cccnc1C(=O)O` [Homoquinolinic acid], 85.7 ± 1.6%. To `N[C@H](C(=O)O)c1cc(O)no1` [Ibotenic acid] belongs 136 ± 26%; to `Cn1c2c(c3ccccc31)CCNCC2`, 118 ± 15%. The result for `CCCN(C/C=C/I)C1CCc2ccc(O)cc2C1` (centres undefined) [7-Hydroxy-PIPAT maleate] reads 181 ± 37%. In turn, `OC(Cc1ccncc1)C(Cl)(Cl)Cl` (centres undefined) showed a parasite growth of 133 ± 9.6%.

`O=C(CCCN1CCC2(CC1)C(=O)NCN2c1ccccc1)c1ccc(F)cc1` [Spiperone hydrochloride] displayed a parasite growth of 99.8 ± 36%. To `COC(=O)/C=C/C(=O)N[C@@H]1CC[C@@]2(O)[C@H]3Cc4ccc(O)c5c4[C@@]2(CCN3CC2CC2)[C@H]1O5` [β-Funaltrexamine hydrochloride] belongs 74.5 ± 28%. To `COc1cc2c(cc1O)C(CCc1ccc(Cl)cc1)N(C)CC2` (centres undefined) belongs 58.7 ± 22%; to `NCC(CS(=O)(=O)O)c1ccc(Cl)cc1` (centres undefined) [Saclofen], 114 ± 24%; to `CC(C)[C@@]1(NC(=O)[C@@H]2C[C@@H]3c4cccc5[nH]cc(c45)C[C@H]3N(C)C2)O[C@@]2(O)[C@@H]3CCCN3C(=O)[C@H](Cc3ccccc3)N2C1=O` [Dihydroergocristine mesylate], 8.76 ± 1.6%. To `CCCCCCC[n+]1ccc(-c2cc[n+](CCCCCCC)cc2)cc1` [DHBP dibromide] belongs 86.1 ± 44%; to `CCCCC/C=C\C/C=C\C/C=C\C/C=C\CCCC(=O)Nc1ccc(O)cc1`, 31.3 ± 14%.

In the case of `O=C(O)CCC(CP(=O)(O)O)C(=O)O` (centres undefined) [PMPA (NAALADase inhibitor)], the parasite growth stood at 126 ± 9.3%. To `Cc1ncc(CN2CC=C(c3ccccc3)CC2)c(N)n1` belongs 135 ± 13%; to `C[C@@]12N[C@@H](Cc3ccccc31)c1ccccc12` [(-)-MK 801 maleate], 111 ± 10%. The result for `CCCCC1(C2CCCC2)Cc2cc(OCCCC(=O)O)c(Cl)c(Cl)c2C1=O` (centres undefined) reads 124 ± 5%. Regarding `Cc1onc(O)c1C[C@H](N)C(=O)O`, the parasite growth amounted to 113 ± 34%. The result for `C[C@@H]1CC[C@H]2[C@@H](C)C(=O)O[C@@H]3O[C@@]4(C)CC[C@@H]1[C@]32OO4` [Artemisinin] reads 31.6 ± 8.8%; that for `Cc1cccc(C(C)c2c[nH]cn2)c1C` (centres undefined) [Medetomidine hydrochloride], 24.7 ± 22%. The result for `O=C1NC(=O)c2c1c1c3ccccc3[nH]c1c1[nH]c3ccccc3c21` [Arcyriaflavin A] reads 21.1 ± 14%. To `O[C@H]1[C@H](O)[C@@H](O)CN2CC[C@H](O)[C@H]12` [Castanospermine] belongs 150 ± 7.6%; to `COc1ccc(CCN2CCC(Nc3nc4ccccc4n3Cc3ccc(F)cc3)CC2)cc1` [Astemizole], less than 0%.

`CCCN(CCC)C1Cc2cc(OC)c(OC)cc2C1` had a parasite growth of 123 ± 7.5%.

Source of the values: the supplement of paper PMC4894684.
